# Results: PubChem BioAssay AID1851 (National Center for Advancing Translational Sciences (NCATS), 2009)
# The whole screen tested about 16,000 compounds, of which about 5,700 (36%) were called active. Roughly 24% stayed inconclusive and do not appear here. The list shows a part of the results. Values without a mark were called inactive. Calls follow the shape of the dose curve; as a rule, active = well fitted curve in the direction sought with a large enough effect; inconclusive = small, poorly fitted or top-dose-only effect, or effect the other way; inactive = no such curve, though single readings can be large or run the other way.
# Biological target: Cytochrome P450 1A2 (Homo sapiens) (UniProt P05177)
# Test: Cytochrome panel assay with activity outcomes
# Conditions: recombinant CYP, pro-luciferin dealkylation, luminescence, p450-cyp1a2; series mostly up to 57.1 µM; activity, negative = inhibition: at the top concentration
# % is scaled to controls: 0 for no effect and ±100 for the full control effect.
# Chain of Cytochrome P450 1A2 (Homo sapiens) (P05177 whole entry, looked up): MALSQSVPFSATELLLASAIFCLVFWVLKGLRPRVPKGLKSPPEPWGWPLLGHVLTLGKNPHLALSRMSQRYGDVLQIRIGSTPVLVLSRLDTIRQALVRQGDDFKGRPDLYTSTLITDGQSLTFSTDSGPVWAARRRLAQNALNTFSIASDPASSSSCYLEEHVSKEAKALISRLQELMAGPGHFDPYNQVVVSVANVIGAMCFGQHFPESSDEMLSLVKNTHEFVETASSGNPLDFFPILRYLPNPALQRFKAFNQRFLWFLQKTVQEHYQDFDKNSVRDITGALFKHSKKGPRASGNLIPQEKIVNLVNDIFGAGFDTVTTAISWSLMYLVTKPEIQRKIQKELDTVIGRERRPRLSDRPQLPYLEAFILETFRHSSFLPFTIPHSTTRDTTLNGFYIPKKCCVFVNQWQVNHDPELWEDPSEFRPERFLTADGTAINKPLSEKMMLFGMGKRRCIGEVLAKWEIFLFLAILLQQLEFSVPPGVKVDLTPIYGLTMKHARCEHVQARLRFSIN
SMILES,"activity, negative = inhibition",AC50
CC(C)Oc1ccc(N2CC(C(=O)OCC(=O)NCc3ccccc3)CC2=O)cc1 (stereo not drawn),-6.35%,
CCOc1ccc(N=C2NC(=O)C(CC(=O)O)S2)cc1 (stereo not drawn),-10.5%,
CCC1Oc2ccccc2N(CC(=O)NCCCN2CCCCC2C)C1=O (stereo not drawn),-4.11%,
C[C@@H]1O[C@@H](O)[C@@H](O)[C@H](O)[C@H]1O,-2.48% [at 11.4 µM],
C1COC(NC(C2CC2)C2CC2)=N1,-0.549% [at 25.6 µM],
COC(=O)C(C)Sc1nc2c(cnn2-c2ccc(C)cc2)c(=O)[nH]1 (stereo not drawn),,2510 nM (active)
Cc1cccc(C)c1NC(=O)c1cc2c(=O)c3ccccc3oc2nc1C(F)(F)F,-28.1%,
CC(=O)OC[C@H]1O[C@@H](O/N=C2/[C@H]3O[C@@H]3[C@@H](O)[C@H]3[C@H]2CCn2c(=O)n(-c4ccccc4)c(=O)n23)[C@H](OC(C)=O)[C@@H](OC(C)=O)[C@@H]1OC(C)=O,1.98% [at 11.4 µM],
CCOC(=O)c1c(NC(=O)C2C3CCC(O3)C2C(=O)O)sc(C)c1-c1ccc(C)cc1 (stereo not drawn),9.59%,
CCOC(=O)CSc1nnc(NC(=O)c2cccc(S(=O)(=O)N3CCCCCC3)c2)s1,5.01%,
O=C(NCc1cccnc1)c1sc2cc(Cl)ccc2c1Cl,,1000 nM (active)
O=C1C2CCCN2c2ccc(S(=O)(=O)N3CCOCC3)cc2N1Cc1cccc(C(F)(F)F)c1 (stereo not drawn),-11.7%,
Cc1nnsc1SCC(=O)O,-5.81%,
CC(C)NC(=O)N1CCC2(CC1)CCN(C(=O)c1cc(C(F)(F)F)cc(C(F)(F)F)c1)CC2,2.82%,
COc1ccccc1CNc1nc(-c2cccnc2)nc2ccccc12,,1000 nM (active)
CC1(C)O[C@H]2[C@@H](c3[nH]nc4c(=O)[nH]c(=O)[nH]c34)OC[C@H]2O1,-11.5% [at 11.4 µM],
CCc1c(C)sc(NC(=O)OC)c1C(N)=O,,8910 nM (active)
C1CNCCOCCNCCN1,-0.3%,
C/C=C\C1=C(CO)[C@H](O)[C@H]2OC2[C@@H]1O (stereo partly drawn),-5.28% [at 11.4 µM],
CCOc1ccc(NC(=O)CSc2nc(C)c3c(c2C#N)CCCC3)cc1,,2000 nM (active)
CC(C)CC(c1nnnn1C(C)C)N1CCN(c2ccccc2)CC1 (stereo not drawn),-13.3%,
CCNC(=O)c1c(NC(C)=O)sc2c1CCCC2,,1260 nM (active)
NC(N)=NC(N)=Nc1ccc(S(=O)(=O)O)cc1,-8.09% [at 11.4 µM],
FC(F)(F)c1ccccc1-c1nc(Nc2ccncc2)c2ccccc2n1,,10000 nM (active)

SMILES,"activity, negative = inhibition",AC50
N#C/C(=C\Nc1ccccn1)C(=O)c1ccco1,-22.9% [at 11.4 µM],
CN1CCN(c2cc(-c3ccccc3C(F)(F)F)ncn2)CC1,,12600 nM (active)
COc1cccc(N2C(=O)C(CC(=O)Nc3ccccc3)N(C3CCCCC3)C2=O)c1 (stereo not drawn),-9.5%,
Cn1c(CCNC(=O)c2ccccc2Cl)n[nH]c1=S,-6.55%,
NC(=O)c1ccc([N+](=O)[O-])cc1SCc1ccccc1,,8910 nM (active)
CS(=O)(=O)c1cnc2c(-c3ccc(F)cc3)cnn2c1N,,3550 nM (active)
O=C(NC1CCCCC1)C(c1ccccc1)N1CCOCC1 (stereo not drawn),,inactive
CCCC1(C(=O)OC)C=C2C(=C(C)C(=O)C2C)CN1 (stereo not drawn),-20.6%,
Clc1ccccc1-c1nc(-c2ccncc2)no1,,79.4 nM (active)
CCN1CCCC1CNC(=O)C(=O)Nc1ccc(OC)cc1 (stereo not drawn),-24.6%,
CCn1c(SCC(=O)Nc2sc3c(c2C(N)=O)CCC(C)C3)nnc1-c1ccco1 (stereo not drawn),,12600 nM (active)
O=C(N/N=C/c1ccc(Br)s1)c1ccccc1[N+](=O)[O-],,14100 nM (active)
Oc1c(Br)cc(Br)cc1CN(Cc1cc(Br)cc(Br)c1O)C1CCCCC1,,3160 nM (active)
CN(C)C(=O)c1ccc(-c2nccc(NCc3cccnc3)n2)cc1,,15800 nM (active)
COc1ccc(-c2nnc(-c3cccnc3)o2)cc1,,12600 nM (active)
COC(=O)[C@@H]1C[C@H]1[C@@H](NC(=O)c1cc(C)nn1C)c1ccccc1,,15800 nM (active)
CN(Cc1ccco1)c1ncncc1-c1ccoc1,,15800 nM (active)
Cc1cc(CN2CCCCC2)c(O)c(CN2CCCCC2)c1,-18.8% [at 2.29 µM],
CN(C)CCNC(=O)Cn1nc(-c2ccc(Cl)cc2)ccc1=O,18.6%,
O=C(O)c1c(-c2c3ccc(=O)cc-3oc3cc(O)ccc23)cc2ccccc2c1-c1ccccc1,-17.6% [at 2.29 µM],
O=C(NCc1ccccc1)C(c1cccs1)N(Cc1cccs1)C(=O)c1cnccn1 (stereo not drawn),-3.61%,
Cc1ccnn2cc3c(=O)n(C)c(=O)n(C)c3c12,,12600 nM (active)
CCCCc1ccc(NC(=S)NCc2cccs2)cc1,,8910 nM (active)
CSCCC(NC=C1C(=O)OC(C)(C)OC1=O)C(=O)O (stereo not drawn),2.08%,
